Assay results from PubChem BioAssay AID1159580 (chemical genetic matrix, 2015).
Where “and” joins values, the source holds several entries; their conditions need not be identical. Equal entries are not always repeated. About 2,000 (36%) of roughly 5,500 compounds were called active. Inconclusive results (about 18%) are left out. Cut-off read from the data, not from the text of the source: active = normalized growth mostly below about 0.91 (no sharp cut-off); inconclusive = no clear call, values can overlap the other calls; inactive = mostly above about 0.92. The list shows a part of the results.

Test: chemical genetic growth profiling, strain panel (AID 1159580);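 note: tested at 20 µM; growth read once vehicle control cultures reached saturation at 30 °C; 1 = growth at the plate median or of vehicle wells; lower values mean less growth of the strain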
Conditions: S. cerevisiae deletion strains, growth OD

Measured: normalized growth

O=C(CCCN1CC=C(n2c(=O)[nH]c3ccccc32)CC1)c1ccc(F)cc1
inactive: locus YAL013W, strain DEP1, hits give low values 0.99 | locus YAL021C, strain ccr4, hits give low values 0.958 | locus YAL026C, strain drs2, hits give low values 0.992 | locus YAL030W, strain snc1, hits give low values 0.988 | locus YBL061C, strain skt5, hits give low values 0.989 | locus YBR009C, strain hhf1, hits give low values 0.979 | locus YBR021W, strain FUR4, hits give low values 0.953 | locus YBR023C, strain chs3, hits give low values 0.983 | locus YBR171W, strain sec66, hits give low values 0.963 | locus YBR229C, strain ROT2, hits give low values 0.949 | locus YBR231C, strain swc5, hits give low values 0.953 | locus YBR279W, strain paf1, hits give low values 0.972 | locus YCL011C, strain gbp2, hits give low values 0.975 | locus YCL016C, strain dcc1, hits give low values 1 | locus YCL029C, strain bik1, hits give low values 0.973 | locus YCL069W, strain vba3, hits give low values 0.992 | locus YCR088W, strain abp1, hits give low values 1 | locus YDL005C, strain med2, hits give low values 0.973 | locus YDL035C, strain GPR1, hits give low values 0.972 | locus YDL040C, strain nat1, hits give low values 0.992 | locus YDL074C, strain BRE1, hits give low values 0.984 | locus YDL101C, strain DUN1, hits give low values 0.976 | locus YDL134C, strain PPH21, hits give low values 0.983 | locus YDL185W, strain tfp1, hits give low values 0.991 | locus YDL192W, strain arf1, hits give low values 0.983 | locus YDR001C, strain nth1, hits give low values 0.974 | locus YDR069C, strain doa4, hits give low values 0.952 | locus YDR101C, strain arx1, hits give low values 0.983 | locus YDR137W, strain rgp1, hits give low values 0.993 | locus YDR150W, strain NUM1, hits give low values 0.968 | locus YDR159W, strain sac3, hits give low values 0.989 | locus YDR162C, strain NBP2, hits give low values 0.978 | locus YDR195W, strain ref2 0.936 | locus YDR297W, strain sur2, hits give low values 0.984 | locus YDR318W, strain mcm21, hits give low values 0.991 | locus YDR334W, strain swr1, hits give low values 0.976 | locus YDR335W, strain msn5, hits give low values 0.979 | locus YDR388W, hits give low values 0.986 | locus YDR392W, strain spt3, hits give low values 0.994 | locus YDR502C, strain sam2, hits give low values 0.968 | locus YEL003W, strain gim4, hits give low values 0.99 | locus YEL037C, strain rad23, hits give low values 1 | locus YEL061C, strain CIN8 (second series), hits give low values 0.981 | locus YEL061C, strain CIN8, hits give low values 0.985 | locus YER015W, strain faa2, hits give low values 0.969 | locus YER016W, strain bim1, hits give low values 1.01 | locus YER110C, hits give low values 0.957 | locus YER111C, strain swi4, hits give low values 0.975 | locus YER155C, strain BEM2 (second series), hits give low values 0.929 | locus YER155C, strain BEM2, hits give low values 0.996 | locus YER167W, strain BCK2, hits give low values 0.982 | locus YFR010W, strain ubp6, hits give low values 0.993 | locus YGL078C, strain dbp3, hits give low values 0.976 | locus YGL086W, strain mad1, hits give low values 0.976 | locus YGL167C, strain pmr1, hits give low values 0.979 | locus YGL173C, strain kem1, hits give low values 1 | locus YGL227W, strain vid30, hits give low values 0.953 | locus YGL240W, strain doc1, hits give low values 0.953 | locus YGL248W, strain PDE1, hits give low values 0.982 | locus YGL253W, strain hxk2, hits give low values 0.981 | locus YGR078C, strain PAC10, hits give low values 0.985 | locus YGR135W, strain pre9, hits give low values 0.968 | locus YGR229C, strain SMI1, hits give low values 0.992 | locus YGR252W, strain gcn5, hits give low values 0.906 | locus YHR013C, strain ard1, hits give low values 1.01 | locus YHR027C, strain rpn1, hits give low values 0.977 | locus YHR030C, strain SLT2, hits give low values 0.991 and 0.98 | locus YHR079C, strain IRE1 (second series), hits give low values 0.989 | locus YHR079C, strain IRE1, hits give low values 0.971 | locus YHR094C, strain hxt1, hits give low values 0.994 | locus YHR129C, strain ARP1, hits give low values 0.994 | locus YHR142W, strain chs7, hits give low values 0.983 | locus YHR200W, strain rpn10, hits give low values 0.99 | locus YIL066C, strain RNR3, hits give low values 0.971 | locus YIL073C, strain SPO22, hits give low values 1.02 | locus YIL125W, strain kgd1, hits give low values 0.99 | locus YIR030C, strain dcg1, hits give low values 0.972 | locus YJL092W, strain hpr5, hits give low values 0.984 | locus YJL095W, strain BCK1 (second series), hits give low values 0.996 | locus YJL095W, strain BCK1, hits give low values 1.03 and 0.998 | locus YJL115W, strain asf1, hits give low values 0.975 | locus YJL129C, strain trk1, hits give low values 0.939 | locus YJL134W, strain LCB3, hits give low values 0.979 | locus YJL154C, strain vps35, hits give low values 0.994 | locus YJL164C, strain tpk1, hits give low values 0.994 | locus YJL166W, strain qcr8, hits give low values 0.971 | locus YJL168C, strain set2, hits give low values 0.999 | locus YJL187C, strain SWE1 (second series), hits give low values 0.978 | locus YJL187C, strain SWE1, hits give low values 0.988 | locus YJR043C, strain POL32, hits give low values 0.995 | locus YJR066W, strain TOR1, hits give low values 0.93
